The text below walks through data of PubChem BioAssay (NCATS).

SMILES strings stand for the structures. Active and inactive are the calls of the source. No rule for the calls is given here.

The conditions of one test: Ebola virus entry assay, blue channel fluorescence.
Turning to `Cc1c(N)cccc1C(F)(F)F`, the molecule was classed as inactive.

Consider `CCCCC1C(=O)N(c2ccccc2)N(c2ccccc2)C1=O`, for which the molecule was called inactive.

As a reminder, the AC50 is the midpoint of the concentration-response curve, whichever way the signal moves. Turning to `CC(C)(Cc1c[nH]c2ccccc12)NCC(O)COc1ccccc1C#N` (stereo not drawn), the AC50 was 35.5 µM (active).

As for `CN(C)CCN(Cc1ccccc1)c1ccccn1`, the AC50 is 22.4 µM (active).

Take `CO[C@]1(NC(=O)CSC(F)F)C(=O)N2C(C(=O)O)=C(CSc3nnnn3CCO)CO[C@H]21`: the result was inactive.

In the case of `COc1ccc(CN(CCN(C)C)c2ccccn2)cc1`, the AC50 is 15.8 µM (active).

`O=c1[nH]sc2cc(Cl)ccc12`: the AC50 is 39.8 µM (active).

Take `O=C(OCc1ccccc1)c1ccc(O)cc1`: the AC50 was 22.4 µM (active).

Regarding `CC(C)NCC(O)COc1ccc(COCCOC(C)C)cc1` (stereo not drawn), the concentration at half-maximal activity (AC50) was 15.8 µM (active).

Consider `C=C[C@@]1(C)CC(=O)[C@]2(O)[C@@]3(C)[C@@H](O)CCC(C)(C)[C@@H]3[C@H](O)[C@H](OC(C)=O)[C@@]2(C)O1`, for which the AC50 is 10 µM (active).

In the case of `COCCc1ccc(OCC2CO2)cc1` (stereo not drawn), the result was inactive.

Regarding `CC(Cc1cccc(C(F)(F)F)c1)NCCOC(=O)c1ccccc1` (stereo not drawn), the AC50 was 31.6 µM (active).

Take `Oc1ccc(Cl)cc1Cc1cc(Cl)ccc1O`: the AC50 was 3.55 µM (active).

`CC(C)C[C@@H](N)C(=O)O`: the result was inactive.

For the molecule `CCCCCCCCCCCCCCCCC(C(=O)O)C(O)(CC(=O)O)C(=O)O` (stereo not drawn), the result was inactive.

With `O=C(/C=C/c1ccc(O)c(O)c1)O[C@@H]1C[C@@](OC(=O)/C=C/c2ccc(O)c(O)c2)(C(=O)O)C[C@@H](O)[C@@H]1O`, the AC50 is 28.2 µM (active).

Take `C[C@]12CC[C@@H]3c4ccc(O)cc4CC[C@H]3[C@@H]1CC[C@@H]2OC(=O)CCC1CCCC1`: the molecule was called inactive.

Consider `NC(=O)C(=O)N/N=C/c1ccc([N+](=O)[O-])o1`, for which the result was inactive.

As for `COC(=O)[C@H]1[C@H]2C[C@@H]3c4[nH]c5cc(OC)ccc5c4CCN3C[C@H]2C[C@@H](OC(=O)/C=C/c2ccc(O)c(OC)c2)[C@@H]1OC`, the AC50 was 3.55 µM (active).

Take `CCc1cc(Cl)c(OC)c(C(=O)NC[C@@H]2CCCN2CC)c1O`: the half-maximal activity concentration (AC50) is 31.6 µM (active).

As for `O=S1(=O)c2cccc3cccc(c23)N1CCCN1CCN(c2ccc(F)cc2)CC1`, the AC50 is 25.1 µM (active).

On to `CC(C)n1nc(-c2cc3cc(O)ccc3[nH]2)c2c(N)ncnc21`, for which the AC50 was 2.82 µM (active).

With `CC1=C(C(=O)O)N2C(=O)[C@@H](NC(=O)[C@H](N)C3=CCC=CC3)[C@H]2SC1`, the call was inactive.

With `CO/N=C(/C(=O)N[C@@H]1C(=O)N2C(C(=O)O)=C(Cn3nnc(C)n3)CS[C@H]12)c1csc(N)n1`, the molecule was classed as inactive.

As to `CC[C@H](NC(C)C)[C@H](O)c1ccc(O)c2[nH]c(=O)ccc12`, the molecule was called inactive.

Take `Cc1ccc(C(=O)Nc2ccc(S(=O)(=O)O)c3cc(S(=O)(=O)O)cc(S(=O)(=O)O)c23)cc1NC(=O)c1cccc(NC(=O)Nc2cccc(C(=O)Nc3cc(C(=O)Nc4ccc(S(=O)(=O)O)c5cc(S(=O)(=O)O)cc(S(=O)(=O)O)c45)ccc3C)c2)c1`: the concentration at half-maximal activity (AC50) is 39.8 µM (active).

Take `CCCOc1ccc(C(=O)OCCN(CC)CC)cc1N`: the AC50 was 39.8 µM (active).

In the case of `NC(N)=NN=C(/C=C/c1ccc([N+](=O)[O-])o1)/C=C/c1ccc([N+](=O)[O-])o1`, the AC50 is 3.16 µM (active).

Regarding `Cc1ccc(=O)n(-c2ccccc2)c1`, the call was inactive.

As to `C[C@H](N)C(=O)N[C@@H](C)C(=O)NC1[C@H]2CN(c3nc4c(cc3F)c(=O)c(C(=O)O)cn4-c3ccc(F)cc3F)C[C@@H]12` (stereo partly drawn), the molecule was called inactive.

With `Cc1cccc(Nc2cc(Cl)nc(SCC(=O)O)n2)c1C`, the molecule was classed as inactive.

For `c1ccc(CC2=NCCN2)cc1`, the molecule was called inactive.

As to `Oc1ccc(Cl)cc1Sc1cc(Cl)ccc1O`, the AC50 was 10 µM (active).

For the molecule `CCOC(=O)N1CCC(n2c(=O)[nH]c3cc(Cl)ccc32)CC1`, the result was inactive.

For `Cc1cc2c(OCC(CNC(C)(C)C)OC(=O)c3ccccc3)cccc2[nH]1` (stereo not drawn), the AC50 was 25.1 µM (active).

With `COc1ccc2nc(NC(=O)Nc3ccccc3)sc2c1`, the AC50 was 22.4 µM (active).

Regarding `C#C[C@]1(O)CC[C@H]2[C@@H]3CCc4cc(O)ccc4[C@H]3CC[C@@]21C`, the AC50 was 11.2 µM (active).

Take `CC1(C)O[C@@H]2C[C@H]3[C@@H]4CCC5=CC(=O)CC[C@]5(C)[C@@]4(F)[C@@H](O)C[C@]3(C)[C@]2(C(=O)CCl)O1`: the AC50 is 12.6 µM (active).

For `C=C1C[C@H]2[C@@H]3C=C(C)C4=CC(=O)CC[C@]4(C)[C@H]3CC[C@]2(C)[C@@]1(OC(C)=O)C(C)=O`, the call was inactive.

The conditions of another test: Ebola virus entry assay, ratio channel.
Turning to `Cc1c(N)cccc1C(F)(F)F`, the result was inactive.

For `CCCCC1C(=O)N(c2ccccc2)N(c2ccccc2)C1=O`, the outcome was inactive.

Take `CC(C)(Cc1c[nH]c2ccccc12)NCC(O)COc1ccccc1C#N` (stereo not drawn): the AC50 was 25.1 µM (active).

Regarding `CN(C)CCN(Cc1ccccc1)c1ccccn1`, the AC50 was 20 µM (active).

Take `CO[C@]1(NC(=O)CSC(F)F)C(=O)N2C(C(=O)O)=C(CSc3nnnn3CCO)CO[C@H]21`: the result was inactive.

On to `COc1ccc(CN(CCN(C)C)c2ccccn2)cc1`, for which the AC50 was 15.8 µM (active).

Consider `O=c1[nH]sc2cc(Cl)ccc12`, for which the result was inactive.

`O=C(OCc1ccccc1)c1ccc(O)cc1`: the outcome was inactive.

In the case of `CC(C)NCC(O)COc1ccc(COCCOC(C)C)cc1` (stereo not drawn), the AC50 was 12.6 µM (active).

Take `C=C[C@@]1(C)CC(=O)[C@]2(O)[C@@]3(C)[C@@H](O)CCC(C)(C)[C@@H]3[C@H](O)[C@H](OC(C)=O)[C@@]2(C)O1`: the outcome was inactive.

On to `COCCc1ccc(OCC2CO2)cc1` (stereo not drawn), for which the outcome was inactive.

Regarding `CC(Cc1cccc(C(F)(F)F)c1)NCCOC(=O)c1ccccc1` (stereo not drawn), the AC50 was 28.2 µM (active).

For `Oc1ccc(Cl)cc1Cc1cc(Cl)ccc1O`, the AC50 was 11.2 µM (active).

Regarding `CC(C)C[C@@H](N)C(=O)O`, the outcome was inactive.

Consider `CCCCCCCCCCCCCCCCC(C(=O)O)C(O)(CC(=O)O)C(=O)O` (stereo not drawn), for which the outcome was inactive.

In the case of `O=C(/C=C/c1ccc(O)c(O)c1)O[C@@H]1C[C@@](OC(=O)/C=C/c2ccc(O)c(O)c2)(C(=O)O)C[C@@H](O)[C@@H]1O`, the AC50 was 20 µM (active).

Turning to `C[C@]12CC[C@@H]3c4ccc(O)cc4CC[C@H]3[C@@H]1CC[C@@H]2OC(=O)CCC1CCCC1`, the result was inactive.

As for `NC(=O)C(=O)N/N=C/c1ccc([N+](=O)[O-])o1`, the result was inactive.

For `COC(=O)[C@H]1[C@H]2C[C@@H]3c4[nH]c5cc(OC)ccc5c4CCN3C[C@H]2C[C@@H](OC(=O)/C=C/c2ccc(O)c(OC)c2)[C@@H]1OC`, the AC50 is 3.16 µM (active).

In the case of `CCc1cc(Cl)c(OC)c(C(=O)NC[C@@H]2CCCN2CC)c1O`, the AC50 is 20 µM (active).

For `O=S1(=O)c2cccc3cccc(c23)N1CCCN1CCN(c2ccc(F)cc2)CC1`, the AC50 was 25.1 µM (active).

Consider `CC(C)n1nc(-c2cc3cc(O)ccc3[nH]2)c2c(N)ncnc21`, for which the AC50 is 2.24 µM (active).

In the case of `CC1=C(C(=O)O)N2C(=O)[C@@H](NC(=O)[C@H](N)C3=CCC=CC3)[C@H]2SC1`, the result was inactive.

With `CO/N=C(/C(=O)N[C@@H]1C(=O)N2C(C(=O)O)=C(Cn3nnc(C)n3)CS[C@H]12)c1csc(N)n1`, the result was inactive.

For `CC[C@H](NC(C)C)[C@H](O)c1ccc(O)c2[nH]c(=O)ccc12`, the outcome was inactive.

As to `Cc1ccc(C(=O)Nc2ccc(S(=O)(=O)O)c3cc(S(=O)(=O)O)cc(S(=O)(=O)O)c23)cc1NC(=O)c1cccc(NC(=O)Nc2cccc(C(=O)Nc3cc(C(=O)Nc4ccc(S(=O)(=O)O)c5cc(S(=O)(=O)O)cc(S(=O)(=O)O)c45)ccc3C)c2)c1`, the concentration at half-maximal activity (AC50) was 20 µM (active).

With `CCCOc1ccc(C(=O)OCCN(CC)CC)cc1N`, the AC50 was 22.4 µM (active).

As for `NC(N)=NN=C(/C=C/c1ccc([N+](=O)[O-])o1)/C=C/c1ccc([N+](=O)[O-])o1`, the AC50 was 3.16 µM (active).

Consider `Cc1ccc(=O)n(-c2ccccc2)c1`, for which the result was inactive.

In the case of `C[C@H](N)C(=O)N[C@@H](C)C(=O)NC1[C@H]2CN(c3nc4c(cc3F)c(=O)c(C(=O)O)cn4-c3ccc(F)cc3F)C[C@@H]12` (stereo partly drawn), the outcome was inactive.

Consider `Cc1cccc(Nc2cc(Cl)nc(SCC(=O)O)n2)c1C`, for which the outcome was inactive.

Turning to `c1ccc(CC2=NCCN2)cc1`, the result was inactive.

For the molecule `Oc1ccc(Cl)cc1Sc1cc(Cl)ccc1O`, the AC50 was 15.8 µM (active).

For `CCOC(=O)N1CCC(n2c(=O)[nH]c3cc(Cl)ccc32)CC1`, the outcome was inactive.

Regarding `Cc1cc2c(OCC(CNC(C)(C)C)OC(=O)c3ccccc3)cccc2[nH]1` (stereo not drawn), the AC50 was 28.2 µM (active).

For the molecule `COc1ccc2nc(NC(=O)Nc3ccccc3)sc2c1`, the AC50 was 15.8 µM (active).

As to `C#C[C@]1(O)CC[C@H]2[C@@H]3CCc4cc(O)ccc4[C@H]3CC[C@@]21C`, the AC50 is 11.2 µM (active).

For `CC1(C)O[C@@H]2C[C@H]3[C@@H]4CCC5=CC(=O)CC[C@]5(C)[C@@]4(F)[C@@H](O)C[C@]3(C)[C@]2(C(=O)CCl)O1`, the AC50 is 10 µM (active).

As for `C=C1C[C@H]2[C@@H]3C=C(C)C4=CC(=O)CC[C@]4(C)[C@H]3CC[C@]2(C)[C@@]1(OC(C)=O)C(C)=O`, the outcome was inactive.
